# Screening results: PubChem, National Center for Advancing Translational Sciences (NCATS)
# RGS4 inhibitor: Inhibitors of Regulator of G Protein Signaling (RGS) 4: qHTS; Regulator of G-protein signaling 4 (Homo sapiens), P49798; Transcreener GDP fluorescence polarization, RGS4-accelerated GTP hydrolysis; Potency, µM (doses to about 114 µM), inactives show at the highest dose activity change, negative = inhibition, most hits filed as inhibitors; 390,000 tested, 0.039% active; note: % is set by controls: 0 for no effect and ±100 for the full control effect; nearly all actives have a fitted effect of over 75% in size
#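 MLSMR compounds (23 nl, pin-transferred) preincubated 10 min at room temperature with a 500nM (2x) first reagent, then RGS4 at 900nM (2x) plus Transcreener GDP mix added; fluorescence polarization (620/688 nm) read before and after 90 min at 30 °C.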
# BRCA1 expr up: qHTS Assay to Identify Small Molecule Activators of BRCA1 Expression; MCF7-BRCA1-FFLuc reporter, luminescence, 48 h; response scale: scaled: vehicle 0%, 10 µM genistein 100%; Potency, µM (highest dose often 46.1 µM), inactives show top-dose activation, actives largely listed as activators; 380,000 tested, 1.1% active; AID 624202, 2012; note: nearly all actives have a fitted effect of over 80% in size
#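 Reporter cells (MCF7, BRCA1 promoter-firefly luciferase) received library compounds across a concentration series for 48 h. End-point luminescence was measured and concentration-effect curves derived after normalization.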
# EPAC1 antagonist: qHTS for Antagonist of cAMP-regulated guanine nucleotide exchange factor 3 (EPAC1): primary screen. 360,000 tested, 0.14% active. Rap guanine nucleotide exchange factor 3 (Homo sapiens), O95398. Potency, µM (titrated, usually from 115 µM), inactives show top-dose activity change, negative = inhibition, usual class: inhibitors. EPAC1 GEF assay, Rap1b-BODIPY-GDP exchange fluorescence;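 note: plate controls were vehicle for no effect and positive control for full effect; nearly all actives have a fitted effect of over 50% in size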
# EPAC1 agonist: qHTS for Agonist of cAMP-regulated guanine nucleotide exchange factor 3 (EPAC1): primary screen; Rap guanine nucleotide exchange factor 3 (Homo sapiens), O95398; EPAC1 agonist qHTS, biochemical assay; response scale: 100% = response to 6.5 mM cAMP; Potency, µM (highest dose often 154 µM), inactives show at the highest dose activation, most hits filed as activators; 360,000 tested, 0.073% active; note: nearly all actives have a fitted effect of over 60% in size
#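 Nucleotide exchange by EPAC1 (100 nM) on Rap1B–BODIPY-GDP (250 nM) in the presence of 50 uM GDP is tracked fluorescently at 480/540 nm over 30 min. Signals are normalized to a 6.5 mM cAMP control.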
# EPAC2 ag: qHTS for Agonist of cAMP-regulated guanine nucleotide exchange factor 4 (EPAC2): primary screen. Rap guanine nucleotide exchange factor 4 (Homo sapiens), Q8WZA2. EPAC2 activation, biochemical qHTS; response scale: 100% = 6.5 mM cAMP response. Potency, µM (series often up to 154 µM), for inactives: top-dose activation, hits mostly activators. 360,000 tested, 0.079% active. AID 720711, 2013; note: nearly all actives have a fitted effect of over 50% in size
# Target sequence (Q8WZA2 whole entry, looked up): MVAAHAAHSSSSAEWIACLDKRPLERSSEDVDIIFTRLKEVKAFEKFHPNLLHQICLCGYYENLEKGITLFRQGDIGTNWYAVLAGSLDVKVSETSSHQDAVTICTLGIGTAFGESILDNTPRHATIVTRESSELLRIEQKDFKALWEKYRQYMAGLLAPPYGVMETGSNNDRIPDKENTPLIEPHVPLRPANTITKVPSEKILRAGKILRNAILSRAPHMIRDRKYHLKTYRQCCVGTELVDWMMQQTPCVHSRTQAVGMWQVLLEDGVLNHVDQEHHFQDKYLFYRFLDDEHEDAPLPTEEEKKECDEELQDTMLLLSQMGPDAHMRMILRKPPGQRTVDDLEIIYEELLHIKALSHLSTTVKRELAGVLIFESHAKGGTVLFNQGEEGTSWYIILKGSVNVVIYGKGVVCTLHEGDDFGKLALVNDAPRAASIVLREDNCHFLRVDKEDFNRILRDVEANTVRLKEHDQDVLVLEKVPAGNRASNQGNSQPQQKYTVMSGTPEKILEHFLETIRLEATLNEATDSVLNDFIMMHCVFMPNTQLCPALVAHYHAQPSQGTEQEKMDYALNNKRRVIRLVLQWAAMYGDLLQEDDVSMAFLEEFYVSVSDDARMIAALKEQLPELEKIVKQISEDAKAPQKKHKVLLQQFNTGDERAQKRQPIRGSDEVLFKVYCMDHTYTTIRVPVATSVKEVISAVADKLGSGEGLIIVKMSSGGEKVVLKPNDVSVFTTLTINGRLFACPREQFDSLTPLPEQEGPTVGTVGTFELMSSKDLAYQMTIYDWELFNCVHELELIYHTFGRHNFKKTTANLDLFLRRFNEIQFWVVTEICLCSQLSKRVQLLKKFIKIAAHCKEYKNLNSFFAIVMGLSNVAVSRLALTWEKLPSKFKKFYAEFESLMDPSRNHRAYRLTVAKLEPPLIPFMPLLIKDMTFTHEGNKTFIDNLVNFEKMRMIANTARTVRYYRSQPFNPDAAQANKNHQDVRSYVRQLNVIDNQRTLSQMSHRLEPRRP
#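 Setup: EPAC2 100 nM, labeled Rap1B complex 250 nM, free GDP 50 uM. Compound titrations pinned in, brief spin, 5 min room temperature incubation. Kinetic fluorescence read over 30 min, normalized to 6.5 mM cAMP.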
# EPAC2 antagonist: qHTS for Antagonist of cAMP-regulated guanine nucleotide exchange factor 2 (EPAC2): primary screen; Rap guanine nucleotide exchange factor 4 (Homo sapiens), Q8WZA2; EPAC2 GEF exchange of Rap1B-BODIPY-GDP, fluorescence; Potency, µM (doses to about 114 µM), for inactives: at the top dose activity, negative = inhibition, hits mostly inhibitors; 360,000 tested, 0.18% active; note: % is set by controls: 0 for no effect and ±100 for the full control effect; nearly all actives have a fitted effect of over 45% in size
# * marks the source's active call; other numbers are inactive results; ? = inconclusive; nt = no result given; [ ] = dose if it differs, or a comment. Most compounds without a hit are left out; they make up all but 1.3% or so of the library. Calls come from the whole dose curve; as a rule, active = well fitted curve in the direction sought with a large enough effect; inconclusive = small, poorly fitted or top-dose-only effect, or another doubt; inactive = no such curve, though single readings can be large; an effect the other way counts as inactive or inconclusive. Potency is the fitted concentration of half-maximal effect.
SMILES,RGS4 inhibitor,BRCA1 expr up,EPAC1 antagonist,EPAC1 agonist,EPAC2 ag,EPAC2 antagonist
Cc1nc(-c2ccc(C(=O)Nc3ccccc3F)cc2)cs1,-9.8%,10µM*,-0.2%,2.7%,0.3%,5.4%
CN1CCN(/N=C/c2ccc(N(c3ccccc3)c3ccccc3)cc2)CC1,22.1%,-84.1%,-5.9%,9.4%,22.3%,-16.3%
O=C(CCS(=O)(=O)c1ccccc1)Nc1ccc2c(c1)OCO2,-14.3%,7.94µM*,-10.8%,-2.8%,8.9%,8.2%
O=C(CCCOc1ccccc1)Nc1ccc(Br)cc1,4.8%,-3.6%,-10.1%,-9.9%,-13.8%,0.9%
CCCCN1C(=O)C(=O)N(c2ccccc2)C1=S,3.1%,5.01µM*,0.6%,2.7%,-7.8%,-3.7%
O=C(O)COc1ccc(/C=N/NC(=O)c2ccc(-c3csc(Nc4ccc(Cl)cc4)n3)cc2)cc1,?,58.5%,7.94µM*,12.2%,-5.3%,?
O=C1CC(=O)Nc2cc(S(=O)(=O)Nc3ccc(Cl)c(C(F)(F)F)c3)ccc2N1,5.5%,-1.7%,-26.4%,-1.0%,-5.8%,35.5µM*
CCC(=O)NCCc1sc2nc(-c3ccc(OC)cc3)nn2c1C,2.7%,5.01µM*,nt,nt,nt,nt
CCN(C(=O)COC(=O)/C=C/c1ccc(S(=O)(=O)N2CCc3ccccc32)cc1)C1CCS(=O)(=O)C1 (configuration not stated),16.6%,2.4%,-10.3%,7.8%,3.1%,-10.7%
CCC1(C)OC(=O)N2CCc3c(C)[nH]c4c(C)ccc(c34)C21C (configuration not stated),-2.7%,-4.7%,14.6%,-4.4%,11.9%,-10.0%
O=S(=O)(O)c1ccc(N=NNc2ccc(Br)cc2)cc1,-20.5%,-47.3%,-8.3%,-9.9%,-4.4%,44.7µM*
CCOC(=O)c1cc2c(=O)c3ccccc3oc2nc1C,15.2%,-2.7%,18.0%,7.1%,9.4%,3.2%
COc1cnc(-c2ccccn2)nc1Oc1c(C)cccc1C,-7.8%,-28.6%,-3.3%,-11.0%,-4.5%,14.1µM*
C=CCn1c(-c2ccc(OC)cc2)nc2ccccc21,-12.0%,10µM*,4.0%,14.3%,-3.8%,2.6%
CCCCCc1ccc(-c2cn(Cc3ccc(C)cc3)nn2)cc1,11.7%,0.0%,15.5%,7.2%,-10.3%,4.2%
Cc1ccc(NC2=Nc3ccccc3CC2)cc1,-5.3%,0.8%,-1.7%,0.0%,3.6%,1.7%
Fc1ccccc1C1CCN(Cc2nc(COc3ccccc3)no2)C1 (configuration not stated),-0.4%,-14.6%,-11.8%,-5.0%,7.0%,-6.5%
COc1cc(/C=C/C(=O)c2ccc(O)cc2)ccc1OCC#N,-3.2%,-101.3%,?,3.0%,8.3%,-10.1%
CCc1ccccc1NC(=O)CCNS(=O)(=O)c1ccc2c(c1)CCC(=O)N2,34.3%,-14.2%,11.6%,1.7%,5.3%,3.6%
N#Cc1c(/N=C/c2ccco2)sc2c1CCC2,3.4%,2.5%,7.1%,2.9%,10µM*,1.7%
Fc1ccc(-n2nnc(-c3ccccc3)n2)cc1,-15.7%,-1.5%,16.0%,-12.2%,-5.7%,-12.2%
COc1cc2ccc(=O)oc2cc1O,-19.4%,-39.6%,0.5%,-12.3%,-5.9%,-14.1%
CCN1C(=O)/C(=C/N2CCc3ccccc32)SC1=S,-11.6%,3.16µM*,-18.2%,-6.0%,?,69.6%
CC(C)SCCCCOc1ccc2ccccc2c1,-0.2%,8.91µM*,13.7%,-9.7%,11.4%,-3.1%
COc1ccc(CNC(=O)CN2CCN(c3cccc(C)c3C)CC2)cc1,-6.0%[56.9 µM],-20.7%,6.4%,13.7%,7.7%,-13.2%
SMILES,RGS4 inhibitor,BRCA1 expr up,EPAC1 antagonist,EPAC1 agonist,EPAC2 ag,EPAC2 antagonist
Cc1cc(C)nc(NC(=O)/C=C/c2ccccc2Cl)c1,-13.1%,3.16µM*,2.5%,8.1%,8.5%,-0.9%
COC(=O)c1sc(NC(=O)COc2ccc(OC)cc2)nc1C,2.1%,-3.2%,-2.8%,-9.3%,-7.6%,-10.7%
O=C(NCc1ccc2c(c1)CCO2)Nc1ccccc1,-4.8%,1.78µM*,-10.0%,-6.5%,4.4%,13.0%
COc1c(C(=O)NNC(=O)c2ccccc2Cl)csc1Br,7.1%,10µM*,-6.3%,12.9%,-0.2%,-2.0%
C/C(=N\NC(=O)c1ccccc1C)c1cccc([N+](=O)[O-])c1,9.9%,22.7%,-6.5%,12.8%,16.4%,-2.9%
CCOC(=O)c1sc(N)c(C(=O)OCC)c1C,-32.0%,72.9%,-3.1%,-4.7%,-6.1%,-10.1%
COc1cc(OC)cc(-c2noc(-c3csc([C@H]4C[C@H](O)[C@@H](CO)O4)n3)n2)c1,nt,3.16µM*,?,12.3%,4.0%,-10.5%
Nc1ccn([C@@H]2O[C@H](C(=O)NCCc3ccc(F)cc3)[C@@H](O)[C@H]2O)c(=O)n1,nt,13.1%,14.0%,-11.0%,7.2%,4.2%
Cc1ccc(Sc2nc3ccc(C)cn3c(=O)c2/C=N/O)cc1,2.1%,0.0%,4.3%,10.2%,19.1%,1.9%
c1cncc(-c2nnc(-c3ccco3)o2)c1,9.0%,55.5%,3.4%,7.5%,6.4%,-4.8%
N/C(Cc1cccs1)=N\OC(=O)COc1ccccc1Cl,-18.5%[11.4 µM],12.6µM*,-12.4%,-1.2%,16.2%,-2.8%
Cc1cccc(NC(=O)Cc2c(F)cccc2Cl)n1,-12.9%,?,-14.0%,-1.7%,4.8%,-11.1%
CCC1CCCCN1CCCNC(=O)CCC(=O)N1CC(C)Oc2ccccc21 (configuration not stated),-12.4%,15.1%,25.1µM*,-16.3%,9.6%,17.9%
CC(/C=C1\SC(=S)N(NS(=O)(=O)c2ccccc2)C1=O)=C\c1ccccc1,?,-1.7%,39.8µM*,-6.9%,1.6%,50.1µM*
CC1CCCCN1C(=O)CSc1nnc(-c2c[nH]c3ccccc23)o1 (configuration not stated),8.1%,?,5.0%,9.3%,11.1%,-2.2%
COc1ccccc1/C=N\Nc1ccccc1[N+](=O)[O-],-21.3%,10µM*,4.8%,-1.5%,8.5%,6.8%
